# Measurements from PubChem BioAssay AID686978 (National Center for Advancing Translational Sciences (NCATS), 2013).
# Out of some 420,000 compounds screened, about 64,000 (15%) were called active. Inconclusive results (about 27%) are left out. Only a sample is shown. A number with no mark means an inactive call. Calls come from the whole dose curve; as a rule, active = well fitted inhibition curve with a large enough effect; inconclusive = small, poorly fitted or top-dose-only effect; inactive = flat fitted curve, though single readings scatter.
# Experiment: qHTS for Inhibitors of human tyrosyl-DNA phosphodiesterase 1 (TDP1): qHTS in cells in absence of CPT; note: nearly all actives have a fitted effect of over 55% in size
# Conditions: DT40 Tdp1-/- hTDP1 cells, no CPT, ATP luminescence, 48 h; activity change, negative = growth inhibition: at 46.2 µM (top of the series)
# Method in brief: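 Growth of hTDP1-complemented DT40 Tdp1-knockout cells is measured by ATP luminescence after at least 48 hr compound exposure at 37 °C, with DMSO substituting for the 20 nM CPT used in the parallel screen.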
# % is set by controls: 0 for no effect and ±100 for the full control effect; potency is the fitted concentration of half-maximal effect.
Compound,Potency,"activity change, negative = growth inhibition"
Cc1ccc(NC(=O)C2CCCN2C(=O)OCc2ccccc2)cc1C (stereo not drawn),,-15.4%
O=C(O)CSCC(=O)Nc1ccc(C(F)(F)F)cc1,,13.2%
Cc1ccc(C)c(OCCC(=O)OCC(=O)c2ccc3c(c2)NC(=O)CO3)c1,,4.85%
O=C(CNCc1ccco1)Nc1cc(S(=O)(=O)N2CCOCC2)ccc1N1CCCC1,,-0.457%
C=C(C)CNC(=O)c1ccc(OC2CCN(C(=O)COC)CC2)cc1,,-11.9%
Cc1ccnc(NC(=O)CCCOc2ccccc2)c1,,-0.626%
COc1ccccc1OCCCCCCN1CCN(C)CC1,,-25%
COCCN(C(=O)c1ccccc1F)c1c(N)n(Cc2ccccc2)c(=O)[nH]c1=O,,-12%
S=C(Cc1ccc(Cl)cc1)N1CCOCC1,,-3.23%
COC(=O)c1ccc2ccccc2c1OC1OC(CO)C(O)C(O)C1NC(C)=O (stereo not drawn),,-14.3%
Cc1cc(C)n(CCNC(=O)CC2C(=O)NCCN2Cc2ccc(C)o2)n1 (stereo not drawn),,9.42%
CCCc1nn(C)c2c(=O)[nH]c(-c3cc(S(N)(=O)=O)ccc3OCC)nc12,,2.45%
N#Cc1c(NC(=O)CCCl)sc2c1CCCCC2,18.4 µM (active),
O=C(COc1ccc(Br)cc1)OCC(=O)c1ccc[nH]1,inactive,
O=C(Nc1nnc(C2CC2)s1)C1=NN(C2CCS(=O)(=O)C2)C(=O)CC1 (stereo not drawn),,12.2%
COc1cccc2c(N/N=C/c3ccco3)cc(C)nc12,,4.74%
COc1ccc(-c2nc(CS(=O)CC(=O)NCc3cccnc3)c(C)o2)cc1OC (stereo not drawn),,-1%
Nc1nnc2c(C(F)(F)F)nc3ccccc3n12,,-21.9%
COc1ccc(N2C(=O)CC(Nc3ccc(F)cc3)C2=O)c([N+](=O)[O-])c1 (stereo not drawn),,-3.43%
O=C(CCc1nc2ccccc2c(=O)[nH]1)OCC(=O)c1cccc(Cl)c1,,-24.5%
Cc1ccc(N/C=C/C(=O)c2ccccc2)cc1C,,-14%
Cc1cc(C)nc(NC(=O)/C=C/c2ccc(Cl)cc2)n1,,-8.03%
CCOc1ccc(N(Cc2ccccc2)C(=O)c2nc(SCC)ncc2Cl)cc1,6.51 µM (active),
O=C(Cc1ncc(C(F)(F)F)cc1Cl)Nc1cccc(Br)c1,,-18.5%
CNS(=O)(=O)c1cccc(C(=O)NCC2CCCCC2)c1,,20%
O=C(Nc1c(-c2ccccc2)nc2c(Br)cc(Br)cn12)c1ccco1,,-16.2%
COc1cc(OC)cc(C(=O)OCC(=O)Nc2sccc2C(N)=O)c1,18.4 µM (active),

Compound,Potency,"activity change, negative = growth inhibition"
O=C(O)/C=C/C(=O)NNc1ccc([N+](=O)[O-])cc1,18.4 µM (active),
O=S(=O)(Cc1ccccc1)c1nc2ccccc2n1Cc1ccccn1,,-1.39%
Cc1cc2nc(SCCN3CCOCC3)[nH]c2cc1C,,-12.7%
CC(NS(=O)(=O)c1ccc(OCC(=O)N2CCCC2)cc1)c1ccccc1 (stereo not drawn),,-0.332%
Cc1cccc(NC(=O)c2ccccc2NC(=O)C(C)(C)C)n1,,-13.1%
CC(C)CCN(C(=O)Nc1ccc(Cl)c(Cl)c1)C(C)c1cccs1 (stereo not drawn),18.4 µM (active),
CCOc1ccc(CN2CCN(Cc3c[nH]c4ccccc34)CC2)cc1,5.8 µM (active),
COCC1CCCN(C(=O)c2ccc3oc(C(C)C)nc3c2)C1 (stereo not drawn),,6.37%
CCOCCc1c(O)nc(SCC(=O)NCc2ccco2)[nH]c1=O,,-7.98%
CCCC(=O)N1c2ccc(-c3csc(N)n3)cc2CC1C (stereo not drawn),,-25.1%
CCN(CC)C(=O)COc1coc(CN2CCN(Cc3ccccc3)CC2)cc1=O,,-2.5%
CCOc1cc(C(=O)Nc2c(C)ccc3nsnc23)cc(OCC)c1OCC,,-22.1%
NC(N)=NCCCc1cn(CC(=O)N2CCNCC2)nn1,,8.18%
Cc1c(CNCCc2ccccc2)c(C(=O)O)c(C)n1-c1ccccc1,,-6.22%
CCOC(=O)c1nnn(-c2nonc2-n2cccc2)c1CN1CCC(C(=O)OCC)CC1,18.4 µM (active),
CCOC(=O)Cn1c(-c2cccnc2Cl)nc2ccccc21,,0.732%
Cn1cc(/C=C/C(=O)N2CCCC(C(=O)c3ccc(C(F)(F)F)cc3)C2)cn1 (stereo not drawn),,-27.1%
COc1cc2c(cc1OC)C(/C=C/c1ccco1)=NCC2,13 µM (active),
O=C(Nc1ccccc1)Oc1cccc2cccnc12,1.03 µM (active),
Cc1cccc([C@H]2[C@@H]3C=CC[C@@H](C)[C@@H]3C(=O)N2Cc2ccccc2)c1,14.6 µM (active),
Cc1nc2ccc(C(=O)N/N=C/c3ccc(O)cc3)cc2[nH]1,,-4.18%
O=C(NCC1CCCO1)c1cc2c(s1)CCCC2 (stereo not drawn),,6.28%
Cc1nc(SCC(=O)Nc2ccc(C(=O)O)cc2)n[nH]1,,-3.23%
Cc1ccc(NS(=O)(=O)c2ccc3c(c2)CC(=O)N3)cc1Cl,,-18.8%
CCOC(=O)N1CCC(Nc2c(NCCCN3CCN(c4ccc(OC)cc4)CC3)c(=O)c2=O)CC1,,6.14%
CCOC(=O)c1cccc(NC(=O)C(Cc2ccccc2)NS(=O)(=O)c2cccc3nsnc23)c1 (stereo not drawn),23.1 µM (active),
